The sample as a whole holds a higher share of hits than the screen did.
RmlC RmlD mix – mixture blocks RmlC and RmlD coupled enzyme activity; 0.39% of 110,000 active; inhibition, % at 5.5 µM; RmlC/RmlD coupled enzyme inhibition, 384-well mixture HTS; in the data active means inhibition above about 30%, passing the limit was not always enough; inconclusive means no clear call, values can overlap the other calls
HIV RNase H inh-1 – inhibitors of HIV-1 reverse transcriptase RNase H | RT-RNase H RNA/DNA duplex cleavage, fluorescence | inhibition, % at 10 µM | AID 565 | 1.9% of 65,000 active | P04585; in the data active means inhibition above about 50%
HIV RNase H inh-2 – confirmation of HIV-1 reverse transcriptase RNase H inhibitors; AID 651; shares compounds with HIV RNase H inh-1; inhibition, % at 10 µM; 39% of 1,000 active; Recombinant RT RNase H, fluorescent RNA/DNA duplex cleavage; in the data active means inhibition above about 48%; inconclusive means no clear call, values can overlap the other calls
Active calls of the source: *; ? = inconclusive; . = not tested or not shown.

SMILES	RmlC RmlD mix	HIV RNase H inh-1	HIV RNase H inh-2
CCOC(=O)c1sc(NC(=O)CSc2nc3c(cc2C#N)CCCCCC3)c(C#N)c1C	15.6	72.9*	?
Cc1cccc(Nc2n[nH]c(=S)s2)c1C	7.9	77.4*	85.2*
CCc1ccc(NC(=O)C(CC)Sc2nc3cc4c(cc3c(=O)n2Cc2ccco2)OCO4)cc1 (stereo unspecified)	12.9	.	.
COc1cc(NS(=O)(=O)c2ccc(NC(=O)CSC3=NCCS3)cc2)nc(OC)n1	.	54.4*	45.1
CCCCCCn1c(SCC(=O)Nc2cc(C)on2)nc2ccccc2c1=O	4.5	47.2	.
O=C(Cn1cnc2ccccc21)OCC(=O)N1CCc2ccccc2C1	-3.0	-19.1	.
CCCCC(CC)Cn1c2nc3ccccc3nc2c2c(=N)oc(C)nc21 (stereo unspecified)	.	67.7*	65.0*
N#Cc1cc2c([nH]c1=S)CCCCCC2	21.1	80.7*	45.5
COc1ccccc1/C=c1\sc2nc(-c3ccncc3)nn2c1=O	.	-13.0	.
Cn1c(SCC(=O)Nc2ccc3c(c2)OCCO3)nnc1-c1ccccn1	11.3	-3.1	.
CCOC(=O)N1CCC(NC(=O)Cn2ncn3c(cc4sc(CC)cc43)c2=O)CC1	.	-2.5	.
Cc1ccc(OCC(=O)Nc2ccc(O)c(-c3nc4ccccc4o3)c2)cc1	.	70.2*	26.4
COc1ccc(OCc2nn3c(-c4ccco4)nnc3s2)cc1	-10.1	-14.9	.
O=C(Nc1cccnc1)c1ccc(S(=O)(=O)N2CCCCCC2)cc1	6.0	.	.
c1ccc(OCCOCCSc2ncccn2)cc1	-5.9	-29.5	.
COC(=O)[C@@H](NC(=O)NCc1ccco1)C(C)C	11.0	-4.2	.
N#Cc1sc2nc(-c3ccccc3)cc(-c3ccco3)c2c1N	4.7	94.6*	-5.3
O=C(Nc1cnn(Cc2ccc(F)cc2)c1)c1cc2nc(-c3ccco3)cc(C(F)(F)F)n2n1	?	58.6*	25.7
Oc1cccc(/C=N/c2c(-c3ccco3)nc3ccccn23)c1	?	-24.4	.
CS(=O)(=O)N(CC(=O)NCc1ccc2c(c1)OCO2)Cc1ccccc1	11.3	-7.5	.
CCCCOc1ccc(-c2nc(=S)[nH][nH]2)cc1	-12.9	.	.
C=CCc1ccc(O)c(-c2ccc(O)c(CC=C)c2)c1	-12.0	.	.
c1ccc2c(c1)OCC(c1nnc3sc(-c4ccc5c(c4)OCO5)nn13)O2 (stereo unspecified)	11.4	84.9*	68.6*
COc1ccc(-c2nnc3sc(COc4ccccc4)nn23)cc1	0.7	-1.7	.
Cc1cc(NS(=O)(=O)c2ccccc2)cc(Cl)c1O	-6.2	77.6*	8.7
SMILES	RmlC RmlD mix	HIV RNase H inh-1	HIV RNase H inh-2
COc1ccc(C(=S)N(C)C)cc1OC	-4.7	87.4*	58.3*
Cc1ccc2cc3cc(C(=O)N4CCN(Cc5ccccc5)CC4)sc3nc2c1	-10.3	.	.
O=C(CSc1nnc(-c2ccccn2)n1Cc1ccccc1)Nc1ccc2c(c1)OCO2	4.5	77.5*	6.5
O=S(=O)(c1ccccc1)c1nc(-c2cccs2)oc1NCC1CCCO1 (stereo unspecified)	-16.2	-39.0	.
CCOC(=O)C1=C(C)N(CCCC(=O)O)C(=O)NC1c1ccccc1OC(=O)c1cccs1 (stereo unspecified)	7.7	.	.
CCCNC(=O)c1c(NC(=O)C2COc3ccccc3O2)sc2c1CCCC2 (stereo unspecified)	7.3	.	.
N#Cc1c2c(c(-c3ccco3)[nH]c1=O)CCCC2	-4.6	-7.5	.
COc1ccc(CCNC(=O)c2ccc3nc(-c4ccco4)c(-c4ccco4)nc3c2)cc1OC	.	93.1*	-0.1
O=C(Oc1cc(-c2ccccc2)no1)c1ccc(F)cc1	-11.2	.	.
CC(=O)c1ccc(C#CC(C)(C)O)s1	4.4	-9.9	.
O=C(NCC(=O)N(c1ccc(F)cc1)C(C(=O)NCC1CCCO1)c1ccccc1)c1ccco1 (stereo unspecified)	5.2	56.6*	40.4
c1ccc(Cc2nn3c(COc4ccccc4)nnc3s2)cc1	26.2	93.3*	64.2*
NNc1nnc(-c2ccccc2)c(-c2ccccc2)n1	5.1	.	.
Cc1nc(N2CCN(c3ccccc3)CC2)[nH]c(=O)c1Cc1cccc2ccccc12	.	62.7*	-7.7
COC(=O)CN1C(=O)C(O)(CC(=O)c2ccc(C)cc2)c2ccccc21 (stereo unspecified)	-19.3	53.7*	-0.6
CCN(C(=O)c1c(C)cc(=O)oc1C)c1ccc2c(c1)OCO2	-8.0	.	.
COC(=O)c1ccc2c(=O)n(CC3CCCO3)c(SCC(=O)Nc3ccccc3Cl)nc2c1 (stereo unspecified)	14.7	.	.
Cc1ccc(-c2nnc(SCC(=O)N3CCOCC3)nc2-c2ccc(C)cc2)cc1	0.1	.	.
Cn1ccnc1P(=S)(c1nccn1C)N1CCOCC1	6.8	87.1*	62.3*
COC(=O)c1sc(N2C(=O)c3oc4ccccc4c(=O)c3C2c2cccs2)nc1C (stereo unspecified)	-6.8	92.5*	56.6*
COc1ccc(N2CCN(Cc3cc(=O)oc4ccc(C)cc34)CC2)cc1	-8.6	.	.
COc1ccc(OCc2nn3c(Cn4cnc5ccccc54)nnc3s2)cc1	12.1	-24.5	.
CC1(C)C(=O)C2(CCCC2)C(=O)OC1c1ccco1 (stereo unspecified)	14.1	-4.2	.
CC(C)(C)OC(=O)N1CCN(c2ccc(NC(=O)c3cc4ccccc4oc3=O)cc2)CC1	.	-2.8	.
N#Cc1c(NC(=O)CN2CCN(S(=O)(=O)c3ccc4c(c3)OCCO4)CC2)sc2c1CCC2	-12.0	70.0*	77.9*
SMILES	RmlC RmlD mix	HIV RNase H inh-1	HIV RNase H inh-2
O=S(=O)(c1ccc(N2CCN(CCO)CC2)nc1)N1CCCCC1	-8.9	.	.
Cc1sc(NC(=O)CSc2nc(N)n(CC(=O)c3ccccc3)n2)c(C#N)c1C	66.7	-24.6	.
O=C(O)c1cnc2ccccc2n1	7.9	82.3*	17.0
CC1CC1C(=O)OCC(=O)NC(=O)NCc1ccco1 (stereo unspecified)	-39.5	.	.
Brc1ccccc1-c1nnc2sc(-c3ccc4c(c3)OCCO4)nn12	3.2	-85.9	.
CCN(CC)c1ccc(CC2C(=O)N(C)C(=O)N(C)C2=O)cc1	.	8.4	.
O=C(O)CN(c1ccccn1)S(=O)(=O)c1ccccc1	-5.5	.	.
Cc1nnc(SC2CC(=O)N(c3ccccc3)C2=O)s1 (stereo unspecified)	-13.5	.	.
Cc1noc(C)c1CSc1nnc2scc(-c3ccccc3)n12	-2.3	63.1*	16.2
O=C1NC(c2ccc(Br)cc2)Nc2sc3c(c21)CCC3 (stereo unspecified)	37.7	.	.
COc1cc(C(c2nnnn2C2CCCC2)N2CCc3ccccc3C2)ccc1O (stereo unspecified)	-7.3	50.7*	22.2
Cc1ccc(C)c(/C(O)=C2\C(=O)C(=O)N(CCCN(C)C)C2c2cccnc2)c1 (stereo unspecified)	.	-8.4	.
COc1ccc(C(=O)N2CCC(C(=O)NCc3ccccn3)CC2)cc1	-13.0	-19.8	.
CCCC(=O)NC(C)c1nc2ccccc2n1C (stereo unspecified)	-4.4	-1.7	.
COC(=O)CN1C(=O)C(O)(CC(=O)c2ccccc2)c2ccccc21 (stereo unspecified)	.	18.7	.
N#Cc1cc2c(nc1SCC(=O)Nc1sc3c(c1C#N)CCC3)CCCC2	3.9	.	.
C=CC[n+]1c(-c2ccc(OCC)cc2)csc1NNC(=O)Nc1ccccc1	3.5	.	.
Cc1ccc(-c2nnn(CC(=O)Nc3ccc4nn(-c5ccccc5)nc4c3)n2)o1	.	76.2*	?
COc1cc2[nH]c(=O)n(CCC(=O)N3CCN(c4cccc(C)c4C)CC3)c(=O)c2cc1OC	8.7	61.1*	45.7
